In the first assay the target is ACOT6. Nature of the assay: pooled miR-30 sensor sort-seq; sequence = guide strand. Conditions: shRNA.
In turn, TTCTGGGTAACAGATTATCTGG registered a sensor-assay potency score (higher = more potent) of -1.27. On the same count and under the same terms, under TTTCCCATGAGCTTGTAGCCTT stands -0.268. On the same count and under the same terms, under TAATGTAGAGGAGCTACTGTGT stands 0.0472. On the same count and under the same terms, then TTTAGGAATAATCATATCCTTG, with -0.802; and TAGTGATTTTTACTTTTCCTAG, with -1.27.

The next assay concerns the target ACRV1. Described as above. Conditions: shRNA.
Consider TCGACAGCATATAATTTGCATC, for which the sensor-assay potency score (higher = more potent) was -1.21. The same measure, in the same setting: under ATCTTCTTTAACATGCACTGCT stands -0.185; under TTTTCCACCTTCAAAGATCTTC, -0.56; under ATAATTTGCATCCTCGTTCCAT, -0.172. Take TTCGACAGCATATAATTTGCAT: the sensor-assay potency score (higher = more potent) was -0.0881. The same measure, in the same setting: then TTGAACCATGAATTGGAGTTTT, with -1.17; and TCTTTAACATGCACTGCTGGGA, with -0.397; and TCTTCTTTAACATGCACTGCTG, with -0.6.

Take TTAGGCTGACTTGATGTTCCTC: the sensor-assay potency score (higher = more potent) was -0.162. Same read-out and setting: under TAATTTGCATCCTCGTTCCATG stands -0.581. The same measure, in the same setting: then TGAAGTTTGATGATCTATGGAG, with 0.139. On the same count and under the same terms, then TTTAACATGCACTGCTGGGAAT, with -1.59; and TTTGCATCCTCGTTCCATGGGA, with 0.226; and TCAAAGATCTTCTTTAACATGC, with -0.277. With TTGCATCCTCGTTCCATGGGAG, the sensor-assay potency score (higher = more potent) came to 0.0526.

Consider TAGGCTGACTTGATGTTCCTCT, for which the sensor-assay potency score (higher = more potent) is 0.616.

TTCAAAGATCTTCTTTAACATG: the sensor-assay potency score (higher = more potent) was -1.23. ATTCATATAAGCACATGTGTAG: the sensor-assay potency score (higher = more potent) was -0.436. The same measure, in the same setting: under TAATATTGTGCCTGAAGGCTGT stands 0.0194. On the same count and under the same terms, then TTCTTTAACATGCACTGCTGGG, with -0.734.

Values taken from the OligoGym collection.
Also: reference of the scale not given here.
